In the library only some 21% were active in any assay of this set; here they are far more common.
Giardia FBPA inh: blocks Giardia fructose-bisphosphate aldolase activity. purified Giardia FBPA. Potency, µM (titrated, usually from 59.6 µM), without a hit: at the highest dose activity, negative = inhibition, most hits filed as inhibitors. actives 0.71% (n = 290,000). A8B2U2; note: potency is the fitted concentration of half-maximal effect; % is set by controls: 0 for no effect and ±100 for the full control effect; nearly all actives have a fitted effect of over 55% in size
Target sequence (A8B2U2 whole entry, looked up): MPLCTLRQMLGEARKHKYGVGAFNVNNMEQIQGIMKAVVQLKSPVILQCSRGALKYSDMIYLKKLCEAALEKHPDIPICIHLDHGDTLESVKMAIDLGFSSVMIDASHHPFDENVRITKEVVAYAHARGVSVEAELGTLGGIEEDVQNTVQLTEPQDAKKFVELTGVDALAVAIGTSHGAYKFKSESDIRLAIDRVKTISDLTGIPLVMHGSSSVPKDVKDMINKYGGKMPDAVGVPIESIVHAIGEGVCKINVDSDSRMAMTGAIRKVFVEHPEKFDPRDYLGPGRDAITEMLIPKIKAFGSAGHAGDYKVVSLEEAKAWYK
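40 nM FBPA preincubated 10 min at RT with compound (up to 57.5 uM final), then substrate plus GAPDH/TPI/NAD/arsenate coupling and diaphorase/resazurin added. Fluorescence read after 20 min at RT, 525/598 nm.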
NS1 inh: influenza NS1 inhibition; Potency, µM (doses to about 46.1 µM), for the others: at the top dose activity, positive = more growth; AID 2326; actives 0.4% (n = 270,000); calls by dose curve; note: potency is the fitted concentration of half-maximal effect; actives are rising curves; nearly all actives have a fitted effect of over 50% in size
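Read-out: OD600 growth recovery of NS1-expressing budding yeast. Cells grown overnight at 30C in -URA glucose medium, washed, resuspended and diluted 1:100 in 2% galactose assay medium, pH 6.0. Same strain lacking NS1 served as positive control.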
Shiga inhibitor: blocks Shiga toxin action in Vero cells; AID 2315; inhibition, % at 38.7 µM; Vero cells, Shiga toxin protein synthesis inhibition reporter; actives 9.2% (n = 290,000); in the data active = inhibition mostly above about 28%, no sharp cut-off; inactive = mostly below about 43%; note: 0% is about no effect
Pf growth 96h: P. falciparum growth inhibition at 96 hour, primary screen for plastid delayed-death inhibitors | actives 6.9% (n = 320,000) | P. falciparum luciferase reporter growth, 96 h | Potency, µM (highest dose often 28.7 µM), for inactives: top-dose activity change, negative = inhibition, actives largely listed as inhibitors; note: potency is the fitted concentration of half-maximal effect; % is set by controls: 0 for no effect and ±100 for the full control effect
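Compounds incubated with erythrocytes infected by luciferase-expressing P. falciparum (2% hematocrit, 0.05% parasitemia final) for 96 hours, 37 C in 5% CO2. Growth inhibition scored as decreased luciferase luminescence.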
CHX counter: counter-screen for Shiga toxin inhibitors: cycloheximide protein synthesis inhibition; AID 2314; max response, %; cell reporter, cycloheximide protein synthesis inhibition counterscreen; actives 12% (n = 300,000); in the data active = max response mostly above about 13%, no sharp cut-off; inactive = mostly below about 14%; note: read at 38.3 µM for the half of the compounds with a filed dose; 0% is about no effect
Pf growth 48h: P. falciparum growth inhibition at 48 hours (one generation); P. falciparum luciferase growth in erythrocytes, 48 h; Potency, µM (highest dose often 28.7 µM), inactives show at the highest dose activity change, negative = inhibition, hits mostly inhibitors; actives 5.9% (n = 310,000); AID 504832; note: potency is the fitted concentration of half-maximal effect; % is set by controls: 0 for no effect and ±100 for the full control effect
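Cell-based growth assay: transgenic P. falciparum expressing firefly luciferase, cultured in red cells within RPMI 1640 containing 0.5% w/v Albumax, 24 mM bicarbonate and gentamycin. A drop in luciferase activity indicates inhibition.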
Starred values were filed as active, the others as inactive; ? = inconclusive; / = not tested or not shown. Unless noted, calls come from the whole dose curve; as a rule, active = well fitted curve in the direction sought with a large enough effect; inconclusive = small, poorly fitted or top-dose-only effect, or another doubt; inactive = no such curve, though single readings can be large; an effect the other way counts as inactive or inconclusive.

SMILES	Giardia FBPA inh	NS1 inh	Shiga inhibitor	Pf growth 96h	CHX counter	Pf growth 48h
Fc1cccc(NC(=S)NCc2ccccc2Cl)c1	0%	-8%	19	?	8	?
COc1ccccc1Nc1nc(C)c(C(=O)Nc2ccccc2)s1	-1%	/	56	?	17	?
CC(=O)Nc1nc(C)c(-c2nc3ccc([N+](=O)[O-])cc3[nH]2)s1	2%	-3%	37	-29%	17*	14%
CN1/C(=C/c2cc[n+](C)c3ccccc23)C=Cc2ccccc21	?	/	-11	-28%	2	?
CN1CCN(c2ncnc3scc(-c4ccccc4Cl)c23)CC1	1%	11%	-16	5.9µM*	-6	?
O=C(/C=C/c1cccc(Cl)c1)Nc1ncccn1	-1%	-12%	55*	?	15	121%
COc1ccccc1C(=O)NC(=S)/C=C1/N(C)c2ccccc2C1(C)C	-18%	12%	44	?	14*	?
Nc1nc(Br)c2c(F)cccc2c1-c1ccccc1	1%	-6%	-15	-11%	7	-6%
CNC[C@H](NC[C@@H](NCCCc1ccccc1)c1ccccc1)[C@H](C)O	29%	-13%	2	?	-2	?
Cc1ccc(NC(=O)N(C)C)cc1Cl	-1%	/	14	/	11*	/
Cc1ccc(NS(=O)(=O)c2ccc(C(=O)NCC(c3ccco3)N(C)C)cc2)cc1 (stereo not given)	/	1%	-36	12%	2	-4%
COc1ccc(-n2c(=O)c(-c3cccs3)nc3cncnc32)cc1	1%	/	/	/	/	/
COc1ccc(COc2ccc3ccc(=O)oc3c2)cc1	-5%	-4%	70*	290%	69*	139%
O=C(Nc1cccc2cccnc12)c1cccnc1	0%	-8%	-8	/	-1	21%
CCN(CC)CC(=O)N1c2ccccc2Oc2c(c(=O)n(C)c(=O)n2C)C1c1cccc([N+](=O)[O-])c1 (stereo not given)	2%	-6%	-4	?	-4	5.9µM*
O=C(CSc1nnc(COc2ccc(Cl)cc2)o1)Nc1ccc(N2CCOCC2)cc1	/	/	/	18%	/	40%
O=[N+]([O-])c1cccc(/C=C/c2nc3ccc([N+](=O)[O-])cc3[nH]2)c1	-1%	11%	41	2.3µM*	19*	2.9µM*
COC(=O)C(C)Oc1ccc(-c2nccc(-c3cccs3)n2)cc1 (stereo not given)	-7%	-9%	51*	7%	27*	2%
CC(=O)c1ccc(NC(=O)c2ccc3nc(C)sc3c2)cc1	0%	9%	/	31%	87*	1%
O=C(OCC(=O)c1ccccc1Br)c1ccncc1	-1%	/	63*	13%	24*	?
O=C(Nc1ccccn1)c1cccc(S(=O)(=O)N2CCCc3ccccc32)c1	/	/	/	10µM*	/	7.4µM*
O=C(CN1CCCC(O)C1)N1c2ccccc2Sc2ccc(C(F)(F)F)cc21 (stereo not given)	-24%	1%	-27	35%	-4	?
CN(C)S(=O)(=O)c1ccc(NC(=O)C2COc3ccccc3O2)cc1 (stereo not given)	-3%	-1%	28	?	11*	10%
Cn1c(=O)c2c(nc3sccn32)n(C)c1=O	-2%	0%	11	-25%	20*	1%
COc1ccc2oc(C(=O)OCC(=O)N(CCC#N)c3ccccc3)c(C)c2c1	/	6%	-28	?	-3	?
Cc1sc2nc(SCC(=O)c3cc(C)n(CC4CCCO4)c3C)n(C(C)C)c(=O)c2c1C (stereo not given)	-7%	-2%	-5	8.3µM*	-5	?
Fc1ccccc1NC(=S)N1CCN(C/C=C/c2ccccc2)CC1	7%	8%	22	0.59µM*	-1	3%
